aSyn 5UTR act = Activators working through SNCA 5'UTR binding (MLPCN). alpha-synuclein 5'UTR reporter, activators screen. AID 1814. actives 7.1% (n = 300,000). activity score, % (tested at 7.5 µM), hits read low; in the data active = activity score below about -60%
The depositor's hits bear a star. A selection follows.

What do the screens show for `Cc1ccc(C(=O)NC(=S)Nc2ccc3c(c2)OCCO3)c(C)c1`?
aSyn 5UTR act: -137*

What do the screens show for `COc1nc(-c2ccccc2)ccc1-c1noc(-c2ccccc2)n1`?
aSyn 5UTR act: -94*

Results for O=C(Nc1nc2c(ccc3ccccc32)s1)c1ccco1 ?
aSyn 5UTR act: -293*

Results for Cc1cc2oc(C(=O)Nc3nonc3C)c(C)c2cc1Cl ?
aSyn 5UTR act: -88*

Results for O=C1c2cccc3c(N4CCCCC4)ccc(c23)C(=O)N1CCO ?
aSyn 5UTR act: -120*

Results for C(=C\c1nc(-c2ccccc2)no1)/c1ccccc1 ?
aSyn 5UTR act: -154*

Results for COc1ccc(OC)c(NC(=O)c2cc(-c3cc(C)ccc3O)n[nH]2)c1 ?
aSyn 5UTR act: -104*

Results for COc1ccc(Cl)cc1NC(=O)C1Cc2ccccc2CN1S(C)(=O)=O (configuration not stated) ?
aSyn 5UTR act: 54

What do the screens show for `Cc1ccc(C(=O)Nc2ccccc2Cl)cc1`?
aSyn 5UTR act: -129*

How did Cc1ccccc1-c1nc2cc(N)ccc2o1 do in these assays?
aSyn 5UTR act: -123*

What do the screens show for `Cc1oc2c(c1C(=O)c1ccccc1)C(=O)C(=O)c1ccccc1-2`?
aSyn 5UTR act: 127

Results for Cc1ccc(NP(=O)(c2ccc(N(C)C)cc2NC(=O)c2cccs2)N2CCOCC2)cc1 (configuration not stated) ?
aSyn 5UTR act: -91*

What do the screens show for `Cc1cc(C)c(NC(=O)CCN2CCN(Cc3ccccc3)CC2)c(C)c1`?
aSyn 5UTR act: 98

What do the screens show for `Cc1ccc(C(=O)NCC(=O)NC23CC4CC(CC(C4)C2)C3)cc1`?
aSyn 5UTR act: -76*

Results for c1ccc(-c2nnc(-c3ccccn3)s2)nc1 ?
aSyn 5UTR act: 78

What do the screens show for `O=C(CSCc1ccco1)N1CCc2ccccc21`?
aSyn 5UTR act: -83*

Results for COc1ccc(-c2ccc(SCC(=O)c3cccs3)nn2)cc1 ?
aSyn 5UTR act: -94*

How did COC(=O)c1ccccc1NC(=O)c1ccc2c(c1)OCCCO2 do in these assays?
aSyn 5UTR act: -85*

How did CC1=CC(c2ccccc2)=Nc2ccc(C)cc2N1 do in these assays?
aSyn 5UTR act: -151*

How did Cc1cc(C(=O)NCc2csc(-c3ccccc3)n2)no1 do in these assays?
aSyn 5UTR act: -82*

What do the screens show for `Cc1cc(=O)oc2cc(OCC(=O)Nc3ccc(N4CCC(C)CC4)cc3)ccc12`?
aSyn 5UTR act: -70*

Results for Cc1ccc(OCCOc2ccc(Br)cc2)c([N+](=O)[O-])n1 ?
aSyn 5UTR act: -182*

How did COc1ccc(C2=NN(S(C)(=O)=O)C(c3cccs3)C2)cc1 (configuration not stated) do in these assays?
aSyn 5UTR act: -95*

Results for CCN(CC)S(=O)(=O)c1ccc(C)c(C(=O)Oc2cccc(-c3cnc4ccccc4n3)c2)c1 ?
aSyn 5UTR act: -178*

How did Cc1cnc(NC(=O)c2sc(Nc3ccccc3)nc2N)o1 do in these assays?
aSyn 5UTR act: -115*

Results for Cc1cc(C)n(-c2nc(-c3ccc(Cl)c(Cl)c3)cs2)n1 ?
aSyn 5UTR act: -109*

What do the screens show for `Cc1ccccc1NC1=C/C(=N\S(=O)(=O)c2ccc(C(=O)O)cc2)c2ccccc2C1=O`?
aSyn 5UTR act: -69*

How did Cc1ccc(-n2c(C)cc(/C=C3\SC(=O)NC3=O)c2C)cc1 do in these assays?
aSyn 5UTR act: -174*

Results for N#Cc1nc(COc2cccc(Cl)c2)oc1NCc1ccco1 ?
aSyn 5UTR act: -105*

How did O=C(Nc1nnc(-c2ccccc2)o1)C1CCCCC1 do in these assays?
aSyn 5UTR act: -63*

What do the screens show for `CCOc1ccccc1C(=O)N[C@H](C(=O)Nc1nc2c(s1)CCCC2)C(C)C`?
aSyn 5UTR act: -87*

Results for COc1ccc(CNC(=O)C(C)Sc2nc3ccccc3c(=O)n2CCCN2CCOCC2)cc1 (configuration not stated) ?
aSyn 5UTR act: 38

How did N#C/C(=C/c1cccs1)c1ccccn1 do in these assays?
aSyn 5UTR act: -117*

What do the screens show for `COc1ccc2c(CC(=O)N3CCc4ccccc43)coc2c1`?
aSyn 5UTR act: -105*

Results for CN(C)CCNc1ncnc2c1sc1nc(N3CCOCC3)c3c(c12)CC(C)(C)SC3 ?
aSyn 5UTR act: 72

Results for CCCc1sc(N/N=C/c2ccccn2)nc1-c1ccc(Br)cc1 ?
aSyn 5UTR act: 82

Results for CCOc1ccc(N=C(/C(C(=O)C(=O)N2CCOCC2)=C(/O)c2ccccc2)c2ccccc2)cc1 ?
aSyn 5UTR act: -203*

What do the screens show for `COc1ccccc1NC(=O)c1ccc2[nH]c(C)c(C)c2c1`?
aSyn 5UTR act: -145*

What do the screens show for `Cc1ccc(NC(=O)N2CCc3ccccc3C2)cc1C`?
aSyn 5UTR act: -152*

What do the screens show for `CCn1nnc(NC(=O)c2cccc(-c3cc4ccccc4oc3=O)c2)n1`?
aSyn 5UTR act: -105*

Results for COC(=O)Cc1csc(Nc2ccc(Cl)cc2)n1 ?
aSyn 5UTR act: -68*

What do the screens show for `CC(C)OC(=O)c1cccc(NC(=O)c2ccccc2)c1`?
aSyn 5UTR act: -132*

How did Cc1occc1C(=O)N/N=C/c1c[nH]c2ccccc12 do in these assays?
aSyn 5UTR act: -135*

How did Nc1nc(Cl)nc2c1ncn2[C@H]1C[C@H](O)[C@@H](CO)O1 do in these assays?
aSyn 5UTR act: 84

How did C/C(=N\NC(=O)c1nn(C)c(C)c1Br)c1ccc(NC(=O)c2ccccc2F)cc1 do in these assays?
aSyn 5UTR act: -69*

How did Nc1ccc(-n2nc3ccccc3n2)cc1 do in these assays?
aSyn 5UTR act: 58

What do the screens show for `Cc1ccc(Cn2nc(C)c(NC(=O)c3cc(-c4ccc5c(c4)OCO5)on3)c2C)cc1`?
aSyn 5UTR act: 43

How did COC(=O)[C@@H]1Cc2c([nH]c3ccccc23)C(C)(C)N1C(=O)CCl do in these assays?
aSyn 5UTR act: 61

What do the screens show for `O=C1c2sc3nc4ccccc4n3c2C(=O)N1c1ccccc1Cl`?
aSyn 5UTR act: -72*

How did CC(=O)Oc1ccc2occ(-c3ccccc3)c2c1 do in these assays?
aSyn 5UTR act: -137*

Results for CN(C)c1ccc(-c2sc(Nc3ccccc3)n[n+]2-c2ccc(F)cc2)cc1 ?
aSyn 5UTR act: -203*

What do the screens show for `c1ccc(-c2ccc(CN3CCSCC3)cc2)cc1`?
aSyn 5UTR act: -88*

How did CC(C)(C)C(=O)Nc1nc(-c2ccccc2)ns1 do in these assays?
aSyn 5UTR act: -146*

How did Cc1ccc(SCCSc2nc(C)cc(=O)[nH]2)cc1 do in these assays?
aSyn 5UTR act: -133*

Results for CCOc1ccc(N/C=C/C(=O)c2ccc(OC)cc2)c([N+](=O)[O-])c1 ?
aSyn 5UTR act: -118*

How did CCOC(=O)c1ccc(NC(=S)Nc2ccc(C)cc2)cc1 do in these assays?
aSyn 5UTR act: -145*

How did Cc1ccc(N=C/C(C(=O)C(F)(F)F)=C(\O)c2cccs2)cc1 do in these assays?
aSyn 5UTR act: -89*

Results for O=C(NC(=O)c1ccc(Cl)cc1)OC1CCCCC1 ?
aSyn 5UTR act: -91*

What do the screens show for `CN1CCN(c2ccc(-c3ccnn3C(=O)Nc3cccc(C(F)(F)F)c3)cc2)CC1`?
aSyn 5UTR act: -114*

How did CNS(=O)(=O)c1ccc(NC(=O)Nc2cccc(F)c2)cc1 do in these assays?
aSyn 5UTR act: -89*

Results for CCN(CC)Cc1c(O)ccc2c1O/C(=C\C=C\c1ccccc1)C2=O ?
aSyn 5UTR act: -438*

Results for N#Cc1c(-c2ccccc2)c(-c2ccccc2)nn(CC(=O)NNC(=O)Nc2ccccc2)c1=O ?
aSyn 5UTR act: -92*

Results for COc1ccc(Nc2oc(-c3cccs3)nc2C#N)cc1 ?
aSyn 5UTR act: -171*

How did O=C(CSc1n[nH]c(-c2ccccn2)n1)Nc1cccc(Cl)c1 do in these assays?
aSyn 5UTR act: 86

Results for Cc1c(-c2nc(-c3cccnc3)no2)cccc1[N+](=O)[O-] ?
aSyn 5UTR act: -81*

From PubChem BioAssay
